# Some of the results follow. Unmarked numbers belong to inactive results. Calls of active or inactive are those of the source. Cut-off read from the data, not from the text of the source: active = activation above about 18%; inactive = the rest.
# Target: Mu-type opioid receptor (Homo sapiens) + Delta-type opioid receptor (Homo sapiens) (UniProt P35372+P41143)
# Assay: agonists of MOR-DOR heterodimerization, confirmation, cell-based, luminescence (AID 504904);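 note: 0% = vehicle-treated cells and 100% = reference agonist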
# Settings: cells, luminescence complementation, at 9.3 µM, hits give high values
# Mu-type opioid receptor (Homo sapiens) + Delta-type opioid receptor (Homo sapiens), sequence (P35372 whole entry, looked up): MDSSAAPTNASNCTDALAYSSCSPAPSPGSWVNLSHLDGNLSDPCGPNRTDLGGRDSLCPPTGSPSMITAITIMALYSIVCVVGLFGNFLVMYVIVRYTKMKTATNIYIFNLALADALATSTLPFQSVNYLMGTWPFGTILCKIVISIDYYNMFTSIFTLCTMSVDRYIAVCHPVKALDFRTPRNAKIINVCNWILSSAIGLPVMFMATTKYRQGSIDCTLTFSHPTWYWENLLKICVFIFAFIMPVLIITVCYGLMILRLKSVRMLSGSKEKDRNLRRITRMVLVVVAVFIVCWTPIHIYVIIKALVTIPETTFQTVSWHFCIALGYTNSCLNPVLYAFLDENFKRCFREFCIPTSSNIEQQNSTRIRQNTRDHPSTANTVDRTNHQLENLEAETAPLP
# Mu-type opioid receptor (Homo sapiens) + Delta-type opioid receptor (Homo sapiens), sequence (P41143 whole entry, looked up): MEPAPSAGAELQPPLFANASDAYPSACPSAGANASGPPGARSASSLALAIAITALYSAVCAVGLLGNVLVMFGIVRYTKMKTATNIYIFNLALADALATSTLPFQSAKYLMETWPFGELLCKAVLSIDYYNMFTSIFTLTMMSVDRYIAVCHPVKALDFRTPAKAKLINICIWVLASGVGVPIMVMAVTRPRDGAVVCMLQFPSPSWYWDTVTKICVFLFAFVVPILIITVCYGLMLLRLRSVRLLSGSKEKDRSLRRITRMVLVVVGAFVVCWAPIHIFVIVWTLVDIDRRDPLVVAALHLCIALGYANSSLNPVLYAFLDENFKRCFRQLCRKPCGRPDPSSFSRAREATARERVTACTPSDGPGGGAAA
row,Compound,activation
1,C[C@]12CC[C@H](O)C[C@H]1CC[C@@H]1C2CC[C@]2(C)[C@@H](C3=CC(=O)OC3)[C@@H](O)C[C@]12O (some centres undefined),-3.86%
2,CCC1(C)CC(CCNCc2ccc(N(C)C)cc2)(c2ccc(F)cc2)CCO1 (centres undefined),137% (active)
3,CCOC(=O)C1(CCc2ccccc2)CCN(Cc2ccco2)CC1,41.4% (active)
4,COC1C(O)C(C)OC(OC2CCC3(C=O)C(CCC4C3CCC3(C)C(C5=CC(=O)OC5)CCC43O)C2)C1O (centres undefined),51.8% (active)

# Source: PubChem BioAssay AID504904 (The Scripps Research Institute Molecular Screening Center, 2011)
